Out of some 68,000 compounds screened, about 2,700 (4%) showed an effect of 50% or more. What follows is part of a selection rich in strong results, with near analogues and random picks from the rest.

Our source for the INHIBITION values is ChEMBL document CHEMBL4513216, “Probing the Open Global Health Chemical Diversity Library for Multistage-Active Starting Points for Next-Generation Antimalarials” (ACS Infect Dis, 2020).

The experiment relates to Plasmodium berghei. Briefly: Screen against P. berghei liver stage (PbLuc), transformed with Luciferase, at 2uM. It is filed as functional, HepG2. The following applies: tested at 2 uM.
On to `CC(Cn1cc(Br)cn1)C(=O)Nc1ccc(Cl)cn1` (stereo unspecified), for which the INHIBITION is given as 29.12%. For `CC(=O)N1N=C(c2ccco2)OC1C(=O)NCCc1ccc(F)cc1` (stereo unspecified) the value was 58.6%; for `O=C(c1ccc2[nH]c(=O)[nH]c2c1)N1CCC(Nc2cccnn2)CC1`, 53.45%; for `Cc1cccc(CN2C(=O)C[C@H]3[C@@H]2CCN3CC2CC2)n1`, 3.86%. On to `CCN1CCc2[nH]cnc2C12CCN(c1ccc(Cl)c(C(=O)O)n1)CC2`, for which the INHIBITION was determined as -3.87%. On to `Cc1cn2c(=O)c(-c3ccnc(N(C)C4CCCCC4)n3)cnc2s1`, for which the INHIBITION was determined as -35.83%. For `CC(C)n1c(=O)[nH]c2cn(-c3ccc(Br)cc3)c(=O)n21` the value was 22.07%. Turning to `CCNC(=O)N(C)C(c1cccnc1)C(C)C` (stereo unspecified), the INHIBITION is given as 42.2%. For `CC(NC(=O)Cn1cccn1)c1cccnc1` (stereo unspecified) the value was 42.58%.

As for `CC(C)(C)n1ncc2c1CCCC2NCc1ccc2c(c1)OCCO2` (stereo unspecified), the INHIBITION came to -12.39%. For `Nc1ncc(C(=O)N2CCCC(N)CC2)c(-c2ccccc2)n1` (stereo unspecified) the value was 50.91%; for `CCOc1cncc(N2CCN(c3ccccc3O)CC2)n1`, 22.75%. For `Cc1nc(C)n(CC2CCCN(Cc3cn4c(C)cccc4n3)C2)n1` (stereo unspecified) the value was 60.64%. With `CNc1oc(-c2cc(S(=O)(=O)N3CCCC3)c(C)o2)nc1C#N` the figure was -49.59%; with `CCCn1ncc(CN2C[C@@H]3CCCN3C[C@H]2Cc2ccccc2)c1C`, 37.6%. Consider `CC(C)COC(C)C(=O)NCCNC(=O)C(C)C` (stereo unspecified), for which the INHIBITION is given as 31.96%.

Take `Cc1nc(C)c(CN(C)C2CCN(C(=O)OC(C)(C)C)CC2)s1`: the INHIBITION turned out to be 73.62%. For `Cc1cccc(C(=O)NCc2ccc(N3CCCCCC3)nc2)n1` the value was -26.87%; for `CC(CNC(=O)Nc1ccc(F)cc1Br)N1CCOCC1` (stereo unspecified), 74.22%. For `CC(C)Cc1noc(CN(C)C2CCS(=O)(=O)C2)n1` (stereo unspecified) the value was -12.52%. On to `c1cc(-c2noc(C3CCC3)n2)cc(N2CCCCC2)n1`, for which the INHIBITION amounted to -23.44%. For `CN(C)CCOCC1CN(Cc2ccncc2)Cc2nnn(C)c21` (stereo unspecified) the value was 7.1%; for `Nc1ccnc(N2CCCC(CO)(Cc3cccc(Cl)c3)C2)n1` (stereo unspecified), 57.51%; for `Cc1ccc(CN2CC[C@H]3[C@H]2CC(=O)N3c2ccsc2)o1`, 43.05%. For `Cc1cc(=O)n2ncnc2n1CC(O)COCc1ccccc1Cl` (stereo unspecified) the value was 19.59%; for `CC(=O)NS(=O)(=O)c1ccc(F)c(C(F)(F)F)c1`, -38.34%; for `c1cc(-c2cnccn2)cc(-c2ccn(CCN3CCCCC3)n2)c1`, 11.33%. With `Nc1ncc(C(=O)N2CCC(O)(CO)CC2)c(-c2ccccc2)n1` the figure was 32.04%. As for `NS(=O)(=O)N1CCc2ccc(NC(=O)Cc3ccc(F)cc3)cc21`, the INHIBITION is 1.22%. With `O=S(=O)(CCc1ccccc1)Nc1cc(Cl)ccn1` the figure was 0.51%. As for `COc1ccccc1C(CNC(=O)NCc1cc[nH]n1)N1CCCC1` (stereo unspecified), the INHIBITION is -10.44%. With `COc1cccc(CC2(CO)CCCN(c3nccs3)C2)c1` (stereo unspecified) the figure was 14.21%; with `Clc1ccc(COCC2CCN(Cc3ccccn3)CC2)cc1`, -7.16%. On to `Cc1nc(N2CCN(C(=O)C3CCCC3)CC2)c2c(n1)c(C)nn2C`, for which the INHIBITION was -36.89%. With `O=C(CNC(=O)c1ccccc1F)NCc1ccccn1` the figure was -20.05%; with `CCCC(=O)NCc1cc(Br)c(OC)c(OC)c1`, 0.63%.

Turning to `CN(C)C(=O)c1cccc(CN2CCN(CCO)CC2)c1`, the INHIBITION amounted to 54.99%.

Take `CS(=O)(=O)Cc1ccc(CNc2ncc(C#N)cc2Cl)cc1`: the INHIBITION is recorded as -35.5%. For the compound `CC(C)CCc1nc(CN2CCOC(Cn3cncn3)C2)cs1` (stereo unspecified), the INHIBITION amounted to 7.13%. With `CS(=O)(=O)Cc1cc(Cl)c2c(c1)OCCCO2` the figure was 45.82%.

For the compound `COC(=O)C1CCCN1C(=O)c1ccc(Cl)cc1F` (stereo unspecified), the INHIBITION is on record as -8.14%. Regarding `COc1ccc(NC(=O)NC(C)Cn2cccn2)cn1` (stereo unspecified), the INHIBITION is recorded as -40.27%. On to `O=c1c2cnc(N3CCCCC3)nc2ccn1Cc1ccco1`, for which the INHIBITION came to -77.67%. Regarding `CC(C)(C)CC(=O)N[C@@H]1CO[C@H](CNC(=O)c2ccncc2)[C@H]1O`, the INHIBITION is listed as 17.9%. For `CCN(CC)C(=O)CCc1nc(-c2cnn3c(C)cc(C)nc23)no1` the value was -23.48%; for `Cc1ccc([C@@H]2CN(S(=O)(=O)C(C)C)C[C@H]2N(C)C)cc1`, 4.47%; for `CCSc1ccc(C(=O)N2CCC3(CCC(=O)N(C)C3)CC2)s1`, -12.89%. With `COc1c(CNC2CCOc3ccccc32)c(C)nn1C` (stereo unspecified) the figure was 64.08%; with `Cc1ccc(C(=O)N2CCN(Cc3ccc(C#N)cc3)CC2)n1C`, 28.18%. As for `Cc1noc(C)c1CC(=O)N1CCC(c2ccn3nccc3n2)CC1`, the INHIBITION worked out at 52.57%.

Consider `NS(=O)(=O)c1cnn(CCC(=O)N(Cc2ccccc2)C2CC2)c1`, for which the INHIBITION was -102.2%.

Take `CCCS(=O)(=O)NC(C)C(=O)NCc1ccc(N2CCN(C)CC2)nc1` (stereo unspecified): the INHIBITION amounted to -34.5%. For the compound `CCC(CC)C(=O)N1CCOC2(CNC2)C1`, the INHIBITION amounted to 58.95%.

Consider `Cc1cc(-c2cnc(C3CC3)nc2CN(C)C(=O)c2ccccn2)on1`, for which the INHIBITION was 34.06%. With `CNS(=O)(=O)c1cccc(CNc2ncccn2)c1` the figure was -18.94%; with `O=C(Nc1ccc(F)cc1)N1CCN(Cc2noc(C3CC3)n2)CC1`, 24.65%. Consider `Cc1ncc2c(n1)CN(CC(=O)Nc1c(C)nn(C)c1C)CC2`, for which the INHIBITION is listed as 64.16%. With `c1cc(CN2CCC3(CCOCC3COCC3CC3)CC2)ccn1` (stereo unspecified), the INHIBITION is on record as 50.17%.

Take `COc1cccc(OCCNCc2c(C)nn(C)c2N(C)C)c1`: the INHIBITION is -14.3%. With `CC1CCc2nc(O)c(C(=O)NCCc3cccs3)cc2C1` (stereo unspecified) the figure was 53.61%; with `Cc1cc2c(=O)n(CCSc3cnn[nH]3)cnc2s1`, 39.99%; with `Cc1nnc(NC(=O)NCCN(C(=O)OC(C)(C)C)C2CC2)s1`, -25.33%. For `O=C(NC1CCN(C(=O)C2CCCCC2)C1)c1ccncc1Cl` (stereo unspecified), the INHIBITION was determined as -56.84%. On to `CC(C)(C)n1cc(C(=O)N2CCN(Cc3cccnc3)CC2)cn1`, for which the INHIBITION is given as -3.57%. For the compound `Cc1nc(-c2ccoc2)n(CC(=O)N(C)CC(C)C)c1C`, the INHIBITION is given as 64.82%. In the case of `COCC1CN(C(=O)Cc2cccc(F)c2)Cc2ccnn2C1` (stereo unspecified), the INHIBITION is 13.52%. With `CN(C)S(=O)(=O)NC1CCCc2c1cnn2-c1ccc(C(C)(C)C)cc1` (stereo unspecified) the figure was 75.11%; with `CCC(C)c1csc(NC(=O)Cc2csc(-c3nnc[nH]3)n2)n1` (stereo unspecified), -5.58%; with `OC1CCCN(CCNc2ncc(Cl)cc2F)C1` (stereo unspecified), -23.46%. With `CCc1nnc2n1CCN(C(=O)CN(C)C1CC1)C2` the figure was -3.06%; with `Cc1ccc(CN2CCNC(C(=O)NC3CC3)C2)cc1C` (stereo unspecified), 2.6%. With `COc1ccc(Cl)cc1NCC(=O)NCCNc1cnccn1` the figure was 55.7%. In the case of `NCc1cccc(-c2cccnc2C(=O)NCCN2CCCC2)c1`, the INHIBITION is reported as 1.07%. With `CC(C)C[C@H](N)c1nnc(SCC(N)=O)o1` the figure was 31.02%; with `NC(=O)COc1ccc(CN2CCNC(C(=O)NC3CC3)C2)cc1Cl` (stereo unspecified), 32.69%. For `CC[C@@H](c1ccccc1)n1c(CCN)n[nH]c1=O` the value was 31.69%; for `NCCNS(=O)(=O)Cc1ccc(Br)cc1`, 50.59%. For `COc1ccccc1OCCNCc1c(C(C)C)nn(C)c1N(C)C` the value was 7.64%; for `CCc1nc2n(n1)CC(NCc1cc(OC)c3c(c1)OCO3)CC2` (stereo unspecified), 40.24%. For the compound `O=C(Nc1ccc2c(c1)OC1(CCCCC1)O2)c1ccc(=O)[nH]n1`, the INHIBITION was -5.9%.

Turning to `CSc1ccc(CN(C)Cc2noc(C(C)(C)C)n2)cc1`, the INHIBITION is listed as 21.28%. For `O=C(c1ccnc(-n2ccnc2)c1)N1CCCC(n2ccnc2)C1` (stereo unspecified) the value was 70.27%; for `CC(Cn1cccn1)NC(=O)c1ccsc1` (stereo unspecified), -18.04%.

For the compound `O=C(O)[C@]12CCCN(CC3CCOC3)C[C@H]1CN(c1ncccn1)C2` (stereo partly specified), the INHIBITION is reported as 13.16%. For `Cc1noc(CNc2ccc(C(=O)N3CCCC(C)C3)cc2C)n1` (stereo unspecified) the value was 31.57%. With `Cc1nc(C)n(CC2CCCN(Cc3nnc(-c4ccco4)o3)C2)n1` (stereo unspecified) the figure was 22.51%.

In the case of `CN(C)CCNC(=O)CC1CCN(c2cccnn2)CC1`, the INHIBITION came to -36.94%.

For the compound `Cc1nc2c(c(NCC3Cc4ccccc4CN3C)n1)CCNCC2` (stereo unspecified), the INHIBITION is listed as 43.44%. For `CCc1cnc(C)nc1NCCN1CCCCCC1`, the INHIBITION is 7.08%. For `OCC(CO)Nc1ccc2c(Cl)ccc(Cl)c2n1` the value was 34.55%. With `CCOC(=O)N1C[C@@H]2CC[C@H]1CN(Cc1ccccc1)C2`, the INHIBITION was 18.19%. With `Cc1cc(C)c(CNC(=O)Cc2ccc3c(c2)CCCC3)c(=O)[nH]1` the figure was 4.18%; with `CCCn1ncc2c(C(=O)Nc3cnn(CC)c3C)cc(C3CC3)nc21`, 34.52%; with `O=C(CN1CCS(=O)(=O)CC1)Nc1ccc(N2CCCC2)nc1`, -4.89%.

For `Cc1nnc(N2CC[C@@H](OCC3CC3)[C@@H](Cc3ccccc3)C2)s1`, the INHIBITION is listed as 1.74%. `COc1cccc(CN2CCCC3(CCN(C(=O)N4CCCC4)C3)C2)c1` (stereo unspecified): the INHIBITION is 50.17%. On to `COCCCN(C)C(=O)Cn1cccc(OC)c1=O`, for which the INHIBITION was determined as 50.59%. In the case of `O=C(Cc1ccccc1)N1CCC2(CC(=O)N(c3ccsc3)C2)C1` (stereo unspecified), the INHIBITION is on record as -54.51%.

With `CC1(C)CNC(=O)c2nc(C3CCN(C(=O)C4CC4)CC3)[nH]c2C1`, the INHIBITION is recorded as 33.4%. `COCCN1C(=O)CCC12CCC(NCc1ccc(OC)cc1)CC2` (stereo unspecified): the INHIBITION is given as 25.43%.

In the case of `Cc1nc(N2CCCCC2)ncc1-c1cc(=O)[nH]c(N2CCCC2)n1`, the INHIBITION was 17.48%. With `O=C(CCc1ccsc1)N1CCC(n2cc(CO)nn2)CC1` the figure was -25.13%; with `O=C(CCc1nc(C2CC2)no1)c1ccc(F)c(F)c1`, -44.84%. For `Cc1cccc(C)c1Oc1ncccc1CNC(=O)C1(C)CCCNC1` (stereo unspecified), the INHIBITION is reported as 50.32%. For `O=C(O)c1cc2n(n1)CCCN(C(=O)CCc1c[nH]c3ccccc13)C2` the value was 6.72%; for `Cc1cnc(CN(C)C2CCN(Cc3ccc(Cl)s3)C2)o1` (stereo unspecified), -39.39%.
